# Several values for one entry are separate records, joined by “and”; a condition that tells them apart may be missing. Equal values may be shown once. The panel holds about 83,000 compounds, 20% with a hit somewhere; the sample as a whole holds those more often.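 Single-concentration screen, 48 h exposure, 96-well plates. Endpoint: percent growth. Below 10 = active.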 Activity calls are given as the source filed them.
# Columns and labels:
# Assay in all cases: NCI-60 one-dose screen, 48 h (100 = growth as untreated, 0 = no growth, -100 = all killed)
# SK-MEL-2 melanoma = tested on: SK-MEL-2 melanoma
# EKVX NSCLC = tested on: EKVX NSCLC
# SN12C renal = tested on: SN12C renal
# TK-10 renal = tested on: TK-10 renal
# ACHN renal = tested on: ACHN renal
# CAKI-1 renal = tested on: CAKI-1 renal
# A498 renal = conditions: 10 µM unless noted
# MOLT-4 leukemia = tested on: MOLT-4 leukemia
# SR leukemia = tested on: SR leukemia
# RPMI-8226 leukemia = tested on: RPMI-8226 leukemia
# OVCAR-8 ovarian = tested on: OVCAR-8 ovarian
# OVCAR-5 ovarian = tested on: OVCAR-5 ovarian
# OVCAR-4 ovarian = tested on: OVCAR-4 ovarian
# SK-OV-3 ovarian = tested on: SK-OV-3 ovarian
# IGROV1 ovarian = tested on: IGROV1 ovarian
# OVCAR-3 ovarian = tested on: OVCAR-3 ovarian
# NCI/ADR-RES ovarian = tested on: NCI/ADR-RES ovarian
# UO-31 renal = tested on: UO-31 renal
# CCRF-CEM leukemia = tested on: CCRF-CEM leukemia
# HS 578T breast = conditions: 10 µM unless noted
structure (smiles),measurement,setting,value
Cc1[nH]c(-c2nc3ccccc3[nH]2)c(C)c1C(=O)NC(C)C1CCCCC1 (stereo not given),growth,SK-MEL-2 melanoma; 10 µM,87.2% (inactive)
same,growth,SK-MEL-2 melanoma; 100 µM,-81.6% (active)
same,growth,EKVX NSCLC; 10 µM,93.2% (inactive)
same,growth,EKVX NSCLC; 100 µM,-84.9% (active)
same,growth,SN12C renal; 10 µM,86.1% (inactive)
same,growth,SN12C renal; 100 µM,-89.7% (active)
same,growth,TK-10 renal; 10 µM,103% (inactive)
same,growth,TK-10 renal; 100 µM,-91% (active)
same,growth,ACHN renal; 10 µM,99% (inactive)
same,growth,ACHN renal; 100 µM,-90.9% (active)
same,growth,CAKI-1 renal; 10 µM,85.8% (inactive)
same,growth,CAKI-1 renal; 100 µM,-97.2% (active)
same,growth,A498 renal,-93.3% [100 µM] (active)
same,growth,MOLT-4 leukemia; 10 µM,72.4% (inactive)
same,growth,MOLT-4 leukemia; 100 µM,-51.3% (active)
same,growth,SR leukemia; 10 µM,69% (inactive)
same,growth,SR leukemia; 100 µM,-44.3% (active)
same,growth,RPMI-8226 leukemia; 10 µM unless noted,-65.3% [100 µM] (active)
same,growth,OVCAR-8 ovarian; 10 µM,96.9% (inactive)
same,growth,OVCAR-8 ovarian; 100 µM,-61.5% (active)
same,growth,OVCAR-5 ovarian; 10 µM,94% (inactive)
same,growth,OVCAR-5 ovarian; 100 µM,-95.4% (active)
same,growth,OVCAR-4 ovarian; 10 µM,92.1% (inactive)
same,growth,OVCAR-4 ovarian; 100 µM,-84.1% (active)
same,growth,SK-OV-3 ovarian; 10 µM unless noted,-77.6% [100 µM] (active)
same,growth,IGROV1 ovarian; 10 µM,90.9% (inactive)
same,growth,IGROV1 ovarian; 100 µM,-67.8% (active)
same,growth,OVCAR-3 ovarian; 10 µM,90% (inactive)
same,growth,OVCAR-3 ovarian; 100 µM,-86.9% (active)
same,growth,NCI/ADR-RES ovarian; 10 µM,85.5% (inactive)
same,growth,NCI/ADR-RES ovarian; 100 µM,-79.7% (active)
CC#C[C@]1(O)CC[C@H]2[C@@H]3CCC4=CC(=O)CCC4=C3[C@@H](c3ccc4c(c3)OCO4)C[C@@]21C,growth,SK-MEL-2 melanoma; 10 µM,71.1% (inactive)
same,growth,SK-MEL-2 melanoma; 100 µM,-50.8% (active)
same,growth,EKVX NSCLC; 10 µM,72.4% (inactive)
same,growth,EKVX NSCLC; 100 µM,-10.7% (active)
same,growth,SN12C renal; 10 µM,91.2% (inactive)
same,growth,SN12C renal; 100 µM,-16.1% (active)
same,growth,UO-31 renal; 10 µM,66.1% (inactive)
same,growth,UO-31 renal; 100 µM,-42.4% (active)
same,growth,TK-10 renal; 10 µM,69.9% (inactive)
same,growth,TK-10 renal; 100 µM,-25.2% (active)
same,growth,ACHN renal; 10 µM unless noted,80.4% (inactive)
same,growth,CCRF-CEM leukemia; 10 µM,89.9% (inactive)
same,growth,CCRF-CEM leukemia; 100 µM,-11.2% (active)
same,growth,MOLT-4 leukemia; 10 µM,69.2% (inactive)
same,growth,MOLT-4 leukemia; 100 µM,-7.79% (active)
same,growth,SR leukemia; 10 µM,60.8% (inactive)
same,growth,SR leukemia; 100 µM,-20.8% (active)
same,growth,RPMI-8226 leukemia; 10 µM,69.6% (inactive)
same,growth,RPMI-8226 leukemia; 100 µM,-35% (active)
same,growth,OVCAR-8 ovarian; 10 µM,81.6% (inactive)
same,growth,OVCAR-8 ovarian; 100 µM,-13.6% (active)
same,growth,OVCAR-4 ovarian; 10 µM,80.9% (inactive)
same,growth,OVCAR-4 ovarian; 100 µM,8.93% (active)
same,growth,SK-OV-3 ovarian; 10 µM,87.8% (inactive)
same,growth,SK-OV-3 ovarian; 100 µM,-5.43% (active)
same,growth,IGROV1 ovarian; 10 µM,86.1% (inactive)
same,growth,IGROV1 ovarian; 100 µM,2.61% (active)
same,growth,OVCAR-3 ovarian; 10 µM,78% (inactive)
same,growth,OVCAR-3 ovarian; 100 µM,-40.2% (active)
same,growth,NCI/ADR-RES ovarian; 10 µM,76.7% (inactive)
same,growth,NCI/ADR-RES ovarian; 100 µM,-15.3% (active)
O=C1NC(=O)C2(CCc3ccccc32)N1 (stereo not given),growth,SK-MEL-2 melanoma; 10 µM unless noted,129% (inactive) and 51.4% (inactive)
same,growth,EKVX NSCLC; 10 µM unless noted,103% (inactive) and 99.9% (inactive)
same,growth,SN12C renal; 10 µM unless noted,104% (inactive) and 95.1% (inactive)
same,growth,UO-31 renal; 10 µM unless noted,101% (inactive) and 85.3% (inactive)
same,growth,TK-10 renal; 10 µM unless noted,105% (inactive) and 99.5% (inactive)
same,growth,ACHN renal; 10 µM unless noted,111% (inactive) and 96.7% (inactive)
same,growth,CAKI-1 renal; 10 µM unless noted,98.4% (inactive) and 89.7% (inactive)
same,growth,A498 renal,94.4% (inactive)
same,growth,CCRF-CEM leukemia; 10 µM unless noted,118% (inactive) and 94.2% (inactive)
same,growth,MOLT-4 leukemia; 10 µM unless noted,101% (inactive) and 83.3% (inactive)
same,growth,SR leukemia; 10 µM unless noted,111% (inactive) and 95.6% (inactive)
same,growth,RPMI-8226 leukemia; 10 µM unless noted,106% (inactive) and 95.6% (inactive)
same,growth,OVCAR-8 ovarian; 10 µM unless noted,110% (inactive) and 102% (inactive)
same,growth,OVCAR-5 ovarian; 10 µM unless noted,108% (inactive) and 78.7% (inactive)
same,growth,OVCAR-4 ovarian; 10 µM unless noted,103% (inactive) and 108% (inactive)
same,growth,SK-OV-3 ovarian; 10 µM unless noted,114% (inactive) and 101% (inactive)
same,growth,OVCAR-3 ovarian; 10 µM unless noted,99.5% (inactive) and 114% (inactive)
same,growth,HS 578T breast,121% (inactive)
same,growth,NCI/ADR-RES ovarian; 10 µM unless noted,109% (inactive) and 92.5% (inactive)
CC(CN=Cc1ccccc1O)N=Cc1ccccc1O (stereo not given),growth,SK-MEL-2 melanoma; 10 µM unless noted,154% (inactive) and 102% (inactive)
same,growth,EKVX NSCLC; 10 µM unless noted,102% (inactive) and 111% (inactive)
same,growth,SN12C renal; 10 µM unless noted,90.4% (inactive) and 98.7% (inactive)
same,growth,UO-31 renal; 10 µM unless noted,107% (inactive) and 80.3% (inactive)
same,growth,TK-10 renal; 10 µM unless noted,110% (inactive) and 106% (inactive)
same,growth,ACHN renal; 10 µM unless noted,103% (inactive) and 93.8% (inactive)
same,growth,CAKI-1 renal; 10 µM unless noted,93.6% (inactive) and 99.1% (inactive)
same,growth,A498 renal,121% (inactive) and 105% (inactive)
same,growth,CCRF-CEM leukemia; 10 µM unless noted,92.3% (inactive) and 96.2% (inactive)
same,growth,MOLT-4 leukemia; 10 µM unless noted,120% (inactive) and 93.3% (inactive)
same,growth,SR leukemia; 10 µM unless noted,100% (inactive)
same,growth,RPMI-8226 leukemia; 10 µM unless noted,-6.87% (active) and 94% (inactive)
same,growth,OVCAR-8 ovarian; 10 µM unless noted,106% (inactive) and 108% (inactive)
same,growth,OVCAR-5 ovarian; 10 µM unless noted,104% (inactive) and 95.5% (inactive)
same,growth,OVCAR-4 ovarian; 10 µM unless noted,109% (inactive) and 103% (inactive)
same,growth,SK-OV-3 ovarian; 10 µM unless noted,104% (inactive) and 86.4% (inactive)
same,growth,IGROV1 ovarian; 10 µM unless noted,-14.8% (active) and 112% (inactive)
same,growth,OVCAR-3 ovarian; 10 µM unless noted,97.4% (inactive) and 112% (inactive)
same,growth,NCI/ADR-RES ovarian; 10 µM unless noted,105% (inactive) and 101% (inactive)

# Reference: PubChem BioAssay (NCI)
